Of roughly 7,900 targets only a part is listed; those with a hit were picked by preference. About 0.6% of all pairs of compound and target were hits.
Assays:
Test in all cases: log2 fold change, soluble protein after heating vs DMSO (PISA); higher = thermal stabilisation; K562 cells, 10 uM, 30 min; active = over 0.2 and 3.5 SD of the protein, either way, in both replicates (recomputed)
AAGAB = AAGAB (UniProt Q6PD74)
Outline: (§1)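 K562 cells at 2×10^6 cells/mL were treated with 10 μM compound for 30 min. Aliquots were heated for 3 min across 48°C-58°C, pooled, and extracted in PBS with 0.5% NP-40 at 4°C; soluble protein was the supernatant after 21,000xg for 90 min. Soluble protein was quantified by TMTpro 16plex LC-MS/MS with channel sums equalised, and reported as log2 fold change in thermal stability against DMSO controls, with values from duplicates.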

AAK1 [1] = target: AAK1 (UniProt A0A096LP25)
Outline: as §1

AAK1 [2] = target: AAK1 (UniProt Q2M2I8)
Outline: as §1

Measured: log2 fold change

Chain of AAGAB (Q6PD74 whole entry, looked up): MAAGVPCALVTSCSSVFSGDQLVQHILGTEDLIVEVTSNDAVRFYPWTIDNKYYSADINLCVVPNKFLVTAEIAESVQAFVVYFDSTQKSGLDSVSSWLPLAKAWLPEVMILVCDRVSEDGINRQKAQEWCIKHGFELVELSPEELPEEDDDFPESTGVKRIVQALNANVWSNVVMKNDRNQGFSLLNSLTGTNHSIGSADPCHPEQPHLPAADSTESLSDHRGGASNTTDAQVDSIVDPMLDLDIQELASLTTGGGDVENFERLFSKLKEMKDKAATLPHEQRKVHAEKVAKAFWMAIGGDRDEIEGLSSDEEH
Chain of AAK1 (UniProt Q2M2I8) (Q2M2I8 whole entry, looked up): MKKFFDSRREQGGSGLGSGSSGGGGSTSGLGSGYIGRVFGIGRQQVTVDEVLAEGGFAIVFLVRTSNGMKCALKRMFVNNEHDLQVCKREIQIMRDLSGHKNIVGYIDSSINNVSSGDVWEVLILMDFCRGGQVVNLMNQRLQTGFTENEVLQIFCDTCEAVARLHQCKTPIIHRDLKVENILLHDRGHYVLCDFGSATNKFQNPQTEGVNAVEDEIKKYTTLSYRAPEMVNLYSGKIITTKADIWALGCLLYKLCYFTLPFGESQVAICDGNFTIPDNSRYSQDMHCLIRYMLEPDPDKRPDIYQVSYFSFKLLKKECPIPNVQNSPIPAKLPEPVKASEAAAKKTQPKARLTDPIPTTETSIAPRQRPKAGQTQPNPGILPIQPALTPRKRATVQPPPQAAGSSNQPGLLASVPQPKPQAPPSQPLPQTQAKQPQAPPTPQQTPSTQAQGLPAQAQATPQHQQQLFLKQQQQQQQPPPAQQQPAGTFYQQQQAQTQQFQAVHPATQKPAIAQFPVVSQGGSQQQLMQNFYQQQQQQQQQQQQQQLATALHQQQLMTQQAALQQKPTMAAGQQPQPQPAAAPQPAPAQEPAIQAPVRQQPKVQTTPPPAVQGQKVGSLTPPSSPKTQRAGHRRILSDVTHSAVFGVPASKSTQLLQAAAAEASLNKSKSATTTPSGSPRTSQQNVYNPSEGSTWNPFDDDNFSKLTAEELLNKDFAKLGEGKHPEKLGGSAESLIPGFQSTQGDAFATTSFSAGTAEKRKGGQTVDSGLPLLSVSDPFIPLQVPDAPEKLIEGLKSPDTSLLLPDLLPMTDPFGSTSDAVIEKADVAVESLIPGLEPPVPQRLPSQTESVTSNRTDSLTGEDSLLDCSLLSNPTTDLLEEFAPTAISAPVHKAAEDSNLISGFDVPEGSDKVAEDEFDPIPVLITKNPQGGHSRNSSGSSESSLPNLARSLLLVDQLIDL

COc1cc(Nc2ncc3c(n2)-c2ccc(Cl)cc2C(c2c(F)cccc2OC)=NC3)ccc1C(=O)O [alisertib]
inactive: AAGAB 0.062 | AAK1 [1] 0.002 | AAK1 [2] 0.576

Cc1cc(Nc2cc(CN3CCOCC3)c3nc(C)c(Cc4ccc(Cl)cc4F)n3n2)n[nH]1 [gandotinib]
inactive: AAGAB -0.026 | AAK1 [1] 0.103 | AAK1 [2] 0.091

O=C(CCCCCCNC(=O)c1cnc(N(c2ccccc2)c2ccccc2Cl)nc1)NO [citarinostat]
inactive: AAGAB 0.024 | AAK1 [1] -0.014 | AAK1 [2] -0.015

O=C1c2ccccc2-c2n[nH]c3cccc1c23
inactive: AAGAB 0.01 | AAK1 [1] 0.254 | AAK1 [2] 0.319

Cc1ccc(NC(=O)c2cccc(N(C)C)c2)cc1NC(=O)c1ccc(O)cc1
inactive: AAGAB -0.063 | AAK1 [1] -0.011 | AAK1 [2] 0

Cc1nc(Nc2n[nH]c3c2CN(C(=O)N[C@H](CN(C)C)c2ccccc2)C3(C)C)c2sccc2n1
inactive: AAGAB -0.109 | AAK1 [1] 0.104 | AAK1 [2] 0.158

Cc1ccc(-n2nc(C(C)(C)C)cc2NC(=O)Nc2ccc(OCCN3CCOCC3)c3ccccc23)cc1 [doramapimod]
inactive: AAGAB 0.017 | AAK1 [1] -0.013 | AAK1 [2] -0.095

NC1(c2ccc(-c3nc4ccn5c(=O)[nH]nc5c4cc3-c3ccccc3)cc2)CCC1
inactive: AAGAB -0.174 | AAK1 [1] 0.048 | AAK1 [2] -0.027

c1cn2cc(-c3ccc4cn[nH]c4c3)nc(Nc3ccc(N4CCOCC4)cc3)c2n1 [entospletinib]
inactive: AAGAB 0.116 | AAK1 [1] 0.224 | AAK1 [2] 0.132

Source: the supplement of paper PMC10849652
